Reference: the supplement of paper PMC11732987, “Enantioselective OTUD7B fragment discovery through chemoproteomics screening and high-throughput optimisation” (Communications Chemistry, 2025)

Experiments:
Experiment in all cases: log2 ratio of Biotin-Ahx-Ub-VS probe labelling (fragment/DMSO); higher = less target engagement (more negative = stronger competition), active = hit call of the paper (q ≤ 0.05, log2 ratio ≤ -1)
Conditions in all cases: compound concentration: 200 uM; treatment time: 3 h
USP34 = USP34 (UniProt Q70CQ2)
Method in brief: (§1)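 Labelled DUBs from HEK293T lysate were NeutrAvidin-enriched, digested with LysC and trypsin, and run by diaPASEF LC-MS/MS. Before that, each 495 µg sample in Tris/CHAPS/IGEPAL buffer with protease inhibitors was treated in triplicate with fragment at 200 µM or vehicle for 3 h, then with Biotin-Ahx-Ub-VS at 0.5 µM final for 1 h. Values are average log2 ratios of fragment over vehicle by unpaired t-test, based on global-median-normalised Spectronaut label-free quantities from proteins with ≥2 unique peptides.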

USP36 = target: T1, USP36 (UniProt Q9P275)
T1 sequence (whole entry): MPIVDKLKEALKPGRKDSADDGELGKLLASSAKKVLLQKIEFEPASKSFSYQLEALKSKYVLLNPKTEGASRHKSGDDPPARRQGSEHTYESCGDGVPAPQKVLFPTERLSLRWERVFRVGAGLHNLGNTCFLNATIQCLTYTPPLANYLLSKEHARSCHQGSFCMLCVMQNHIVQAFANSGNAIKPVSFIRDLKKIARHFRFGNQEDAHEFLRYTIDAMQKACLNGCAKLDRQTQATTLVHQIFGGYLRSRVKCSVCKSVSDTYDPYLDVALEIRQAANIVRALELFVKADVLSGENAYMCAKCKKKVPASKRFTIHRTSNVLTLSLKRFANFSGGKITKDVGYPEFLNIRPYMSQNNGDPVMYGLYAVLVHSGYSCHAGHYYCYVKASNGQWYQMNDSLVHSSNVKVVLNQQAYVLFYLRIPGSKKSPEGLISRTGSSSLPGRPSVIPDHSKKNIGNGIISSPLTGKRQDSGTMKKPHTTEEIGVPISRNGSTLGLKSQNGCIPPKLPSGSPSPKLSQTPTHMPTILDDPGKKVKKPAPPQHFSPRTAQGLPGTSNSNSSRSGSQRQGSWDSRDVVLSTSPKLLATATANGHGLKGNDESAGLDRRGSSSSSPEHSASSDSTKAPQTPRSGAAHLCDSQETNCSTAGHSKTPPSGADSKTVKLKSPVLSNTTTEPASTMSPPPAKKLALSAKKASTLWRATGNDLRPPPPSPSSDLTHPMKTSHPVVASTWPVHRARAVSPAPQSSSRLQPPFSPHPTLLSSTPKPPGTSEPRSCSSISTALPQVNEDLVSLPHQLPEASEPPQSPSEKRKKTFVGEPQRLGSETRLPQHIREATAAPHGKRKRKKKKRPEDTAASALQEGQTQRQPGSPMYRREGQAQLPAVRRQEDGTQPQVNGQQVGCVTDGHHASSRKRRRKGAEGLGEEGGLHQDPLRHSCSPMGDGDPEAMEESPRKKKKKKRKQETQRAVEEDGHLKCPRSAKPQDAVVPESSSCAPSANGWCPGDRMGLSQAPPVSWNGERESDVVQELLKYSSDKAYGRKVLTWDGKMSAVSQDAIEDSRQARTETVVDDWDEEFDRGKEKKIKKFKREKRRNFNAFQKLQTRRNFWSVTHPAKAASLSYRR
Method in brief: as §1

USP38 = target: T2, USP38 (UniProt Q8NB14)
T2 sequence (whole entry): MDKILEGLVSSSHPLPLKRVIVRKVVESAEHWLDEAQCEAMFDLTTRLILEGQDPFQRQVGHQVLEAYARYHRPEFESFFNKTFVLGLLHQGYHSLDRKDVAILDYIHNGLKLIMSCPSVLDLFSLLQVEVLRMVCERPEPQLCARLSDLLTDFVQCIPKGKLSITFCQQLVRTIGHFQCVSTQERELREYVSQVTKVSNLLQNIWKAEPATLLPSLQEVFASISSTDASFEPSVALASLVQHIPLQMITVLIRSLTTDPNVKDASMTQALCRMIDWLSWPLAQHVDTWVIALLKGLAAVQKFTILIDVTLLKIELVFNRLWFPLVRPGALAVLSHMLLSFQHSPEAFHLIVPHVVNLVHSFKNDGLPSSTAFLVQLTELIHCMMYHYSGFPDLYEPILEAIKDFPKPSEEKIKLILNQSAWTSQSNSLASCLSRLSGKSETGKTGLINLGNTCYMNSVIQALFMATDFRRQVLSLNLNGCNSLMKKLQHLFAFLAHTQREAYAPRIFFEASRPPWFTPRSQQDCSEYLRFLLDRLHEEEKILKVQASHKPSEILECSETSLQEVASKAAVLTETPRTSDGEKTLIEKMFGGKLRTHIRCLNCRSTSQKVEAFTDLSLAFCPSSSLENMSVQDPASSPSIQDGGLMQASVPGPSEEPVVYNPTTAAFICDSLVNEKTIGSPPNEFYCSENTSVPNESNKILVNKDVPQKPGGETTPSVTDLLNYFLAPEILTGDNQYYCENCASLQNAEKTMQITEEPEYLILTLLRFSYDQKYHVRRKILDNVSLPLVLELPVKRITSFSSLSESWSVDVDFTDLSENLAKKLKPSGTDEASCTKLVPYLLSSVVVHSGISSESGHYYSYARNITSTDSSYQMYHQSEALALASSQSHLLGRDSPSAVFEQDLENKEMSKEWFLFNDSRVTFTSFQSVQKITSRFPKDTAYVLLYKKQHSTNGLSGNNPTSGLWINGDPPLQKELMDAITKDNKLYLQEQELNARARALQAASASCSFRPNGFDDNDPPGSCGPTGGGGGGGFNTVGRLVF
Method in brief: as §1

USP39 = target: T3, USP39 (UniProt Q53GS9)
T3 sequence (whole entry): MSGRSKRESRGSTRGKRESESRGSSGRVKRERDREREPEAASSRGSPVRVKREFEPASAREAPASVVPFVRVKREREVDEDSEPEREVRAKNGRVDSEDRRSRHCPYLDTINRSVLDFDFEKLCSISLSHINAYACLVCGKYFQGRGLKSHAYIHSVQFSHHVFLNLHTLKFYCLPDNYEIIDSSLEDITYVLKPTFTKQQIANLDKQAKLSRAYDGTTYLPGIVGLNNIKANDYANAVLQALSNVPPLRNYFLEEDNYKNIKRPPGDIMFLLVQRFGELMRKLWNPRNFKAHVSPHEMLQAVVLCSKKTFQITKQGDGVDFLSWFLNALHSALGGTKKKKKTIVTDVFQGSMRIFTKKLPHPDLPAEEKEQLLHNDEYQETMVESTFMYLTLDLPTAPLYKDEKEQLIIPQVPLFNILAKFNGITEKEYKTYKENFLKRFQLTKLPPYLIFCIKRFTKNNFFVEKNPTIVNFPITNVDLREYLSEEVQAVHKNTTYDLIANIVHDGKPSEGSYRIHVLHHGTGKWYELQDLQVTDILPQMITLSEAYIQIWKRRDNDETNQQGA
Method in brief: as §1

USP4 = target: T4, USP4 (UniProt Q13107)
T4 sequence (whole entry): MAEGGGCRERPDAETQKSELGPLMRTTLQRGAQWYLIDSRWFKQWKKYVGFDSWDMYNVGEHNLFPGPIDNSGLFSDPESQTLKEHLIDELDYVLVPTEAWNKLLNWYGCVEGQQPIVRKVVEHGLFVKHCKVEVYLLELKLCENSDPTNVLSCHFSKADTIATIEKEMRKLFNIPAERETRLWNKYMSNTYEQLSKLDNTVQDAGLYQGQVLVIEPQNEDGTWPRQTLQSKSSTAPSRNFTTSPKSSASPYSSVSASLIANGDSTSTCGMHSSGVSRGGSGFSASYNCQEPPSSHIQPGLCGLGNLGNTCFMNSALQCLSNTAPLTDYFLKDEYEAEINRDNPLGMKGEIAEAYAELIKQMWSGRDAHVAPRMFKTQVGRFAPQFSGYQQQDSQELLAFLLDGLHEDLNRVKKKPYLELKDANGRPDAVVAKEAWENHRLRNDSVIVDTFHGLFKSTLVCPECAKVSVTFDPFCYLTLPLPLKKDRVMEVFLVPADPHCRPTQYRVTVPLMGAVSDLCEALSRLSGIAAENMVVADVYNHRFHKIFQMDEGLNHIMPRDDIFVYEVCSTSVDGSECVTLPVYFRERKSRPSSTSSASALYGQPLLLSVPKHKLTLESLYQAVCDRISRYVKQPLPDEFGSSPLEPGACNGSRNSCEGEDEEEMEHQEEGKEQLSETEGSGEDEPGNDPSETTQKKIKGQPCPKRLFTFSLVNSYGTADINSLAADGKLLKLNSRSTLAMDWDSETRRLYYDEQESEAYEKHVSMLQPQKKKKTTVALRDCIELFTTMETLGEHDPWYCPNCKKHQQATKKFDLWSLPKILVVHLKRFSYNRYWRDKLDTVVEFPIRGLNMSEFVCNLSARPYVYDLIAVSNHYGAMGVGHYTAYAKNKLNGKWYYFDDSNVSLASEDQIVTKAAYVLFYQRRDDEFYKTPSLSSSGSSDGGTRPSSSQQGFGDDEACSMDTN
Method in brief: as §1

Measured: log2 ratio of Biotin-Ahx-Ub-VS probe labelling

Sequence of USP34 (Q70CQ2 whole entry, the tested form may be a part): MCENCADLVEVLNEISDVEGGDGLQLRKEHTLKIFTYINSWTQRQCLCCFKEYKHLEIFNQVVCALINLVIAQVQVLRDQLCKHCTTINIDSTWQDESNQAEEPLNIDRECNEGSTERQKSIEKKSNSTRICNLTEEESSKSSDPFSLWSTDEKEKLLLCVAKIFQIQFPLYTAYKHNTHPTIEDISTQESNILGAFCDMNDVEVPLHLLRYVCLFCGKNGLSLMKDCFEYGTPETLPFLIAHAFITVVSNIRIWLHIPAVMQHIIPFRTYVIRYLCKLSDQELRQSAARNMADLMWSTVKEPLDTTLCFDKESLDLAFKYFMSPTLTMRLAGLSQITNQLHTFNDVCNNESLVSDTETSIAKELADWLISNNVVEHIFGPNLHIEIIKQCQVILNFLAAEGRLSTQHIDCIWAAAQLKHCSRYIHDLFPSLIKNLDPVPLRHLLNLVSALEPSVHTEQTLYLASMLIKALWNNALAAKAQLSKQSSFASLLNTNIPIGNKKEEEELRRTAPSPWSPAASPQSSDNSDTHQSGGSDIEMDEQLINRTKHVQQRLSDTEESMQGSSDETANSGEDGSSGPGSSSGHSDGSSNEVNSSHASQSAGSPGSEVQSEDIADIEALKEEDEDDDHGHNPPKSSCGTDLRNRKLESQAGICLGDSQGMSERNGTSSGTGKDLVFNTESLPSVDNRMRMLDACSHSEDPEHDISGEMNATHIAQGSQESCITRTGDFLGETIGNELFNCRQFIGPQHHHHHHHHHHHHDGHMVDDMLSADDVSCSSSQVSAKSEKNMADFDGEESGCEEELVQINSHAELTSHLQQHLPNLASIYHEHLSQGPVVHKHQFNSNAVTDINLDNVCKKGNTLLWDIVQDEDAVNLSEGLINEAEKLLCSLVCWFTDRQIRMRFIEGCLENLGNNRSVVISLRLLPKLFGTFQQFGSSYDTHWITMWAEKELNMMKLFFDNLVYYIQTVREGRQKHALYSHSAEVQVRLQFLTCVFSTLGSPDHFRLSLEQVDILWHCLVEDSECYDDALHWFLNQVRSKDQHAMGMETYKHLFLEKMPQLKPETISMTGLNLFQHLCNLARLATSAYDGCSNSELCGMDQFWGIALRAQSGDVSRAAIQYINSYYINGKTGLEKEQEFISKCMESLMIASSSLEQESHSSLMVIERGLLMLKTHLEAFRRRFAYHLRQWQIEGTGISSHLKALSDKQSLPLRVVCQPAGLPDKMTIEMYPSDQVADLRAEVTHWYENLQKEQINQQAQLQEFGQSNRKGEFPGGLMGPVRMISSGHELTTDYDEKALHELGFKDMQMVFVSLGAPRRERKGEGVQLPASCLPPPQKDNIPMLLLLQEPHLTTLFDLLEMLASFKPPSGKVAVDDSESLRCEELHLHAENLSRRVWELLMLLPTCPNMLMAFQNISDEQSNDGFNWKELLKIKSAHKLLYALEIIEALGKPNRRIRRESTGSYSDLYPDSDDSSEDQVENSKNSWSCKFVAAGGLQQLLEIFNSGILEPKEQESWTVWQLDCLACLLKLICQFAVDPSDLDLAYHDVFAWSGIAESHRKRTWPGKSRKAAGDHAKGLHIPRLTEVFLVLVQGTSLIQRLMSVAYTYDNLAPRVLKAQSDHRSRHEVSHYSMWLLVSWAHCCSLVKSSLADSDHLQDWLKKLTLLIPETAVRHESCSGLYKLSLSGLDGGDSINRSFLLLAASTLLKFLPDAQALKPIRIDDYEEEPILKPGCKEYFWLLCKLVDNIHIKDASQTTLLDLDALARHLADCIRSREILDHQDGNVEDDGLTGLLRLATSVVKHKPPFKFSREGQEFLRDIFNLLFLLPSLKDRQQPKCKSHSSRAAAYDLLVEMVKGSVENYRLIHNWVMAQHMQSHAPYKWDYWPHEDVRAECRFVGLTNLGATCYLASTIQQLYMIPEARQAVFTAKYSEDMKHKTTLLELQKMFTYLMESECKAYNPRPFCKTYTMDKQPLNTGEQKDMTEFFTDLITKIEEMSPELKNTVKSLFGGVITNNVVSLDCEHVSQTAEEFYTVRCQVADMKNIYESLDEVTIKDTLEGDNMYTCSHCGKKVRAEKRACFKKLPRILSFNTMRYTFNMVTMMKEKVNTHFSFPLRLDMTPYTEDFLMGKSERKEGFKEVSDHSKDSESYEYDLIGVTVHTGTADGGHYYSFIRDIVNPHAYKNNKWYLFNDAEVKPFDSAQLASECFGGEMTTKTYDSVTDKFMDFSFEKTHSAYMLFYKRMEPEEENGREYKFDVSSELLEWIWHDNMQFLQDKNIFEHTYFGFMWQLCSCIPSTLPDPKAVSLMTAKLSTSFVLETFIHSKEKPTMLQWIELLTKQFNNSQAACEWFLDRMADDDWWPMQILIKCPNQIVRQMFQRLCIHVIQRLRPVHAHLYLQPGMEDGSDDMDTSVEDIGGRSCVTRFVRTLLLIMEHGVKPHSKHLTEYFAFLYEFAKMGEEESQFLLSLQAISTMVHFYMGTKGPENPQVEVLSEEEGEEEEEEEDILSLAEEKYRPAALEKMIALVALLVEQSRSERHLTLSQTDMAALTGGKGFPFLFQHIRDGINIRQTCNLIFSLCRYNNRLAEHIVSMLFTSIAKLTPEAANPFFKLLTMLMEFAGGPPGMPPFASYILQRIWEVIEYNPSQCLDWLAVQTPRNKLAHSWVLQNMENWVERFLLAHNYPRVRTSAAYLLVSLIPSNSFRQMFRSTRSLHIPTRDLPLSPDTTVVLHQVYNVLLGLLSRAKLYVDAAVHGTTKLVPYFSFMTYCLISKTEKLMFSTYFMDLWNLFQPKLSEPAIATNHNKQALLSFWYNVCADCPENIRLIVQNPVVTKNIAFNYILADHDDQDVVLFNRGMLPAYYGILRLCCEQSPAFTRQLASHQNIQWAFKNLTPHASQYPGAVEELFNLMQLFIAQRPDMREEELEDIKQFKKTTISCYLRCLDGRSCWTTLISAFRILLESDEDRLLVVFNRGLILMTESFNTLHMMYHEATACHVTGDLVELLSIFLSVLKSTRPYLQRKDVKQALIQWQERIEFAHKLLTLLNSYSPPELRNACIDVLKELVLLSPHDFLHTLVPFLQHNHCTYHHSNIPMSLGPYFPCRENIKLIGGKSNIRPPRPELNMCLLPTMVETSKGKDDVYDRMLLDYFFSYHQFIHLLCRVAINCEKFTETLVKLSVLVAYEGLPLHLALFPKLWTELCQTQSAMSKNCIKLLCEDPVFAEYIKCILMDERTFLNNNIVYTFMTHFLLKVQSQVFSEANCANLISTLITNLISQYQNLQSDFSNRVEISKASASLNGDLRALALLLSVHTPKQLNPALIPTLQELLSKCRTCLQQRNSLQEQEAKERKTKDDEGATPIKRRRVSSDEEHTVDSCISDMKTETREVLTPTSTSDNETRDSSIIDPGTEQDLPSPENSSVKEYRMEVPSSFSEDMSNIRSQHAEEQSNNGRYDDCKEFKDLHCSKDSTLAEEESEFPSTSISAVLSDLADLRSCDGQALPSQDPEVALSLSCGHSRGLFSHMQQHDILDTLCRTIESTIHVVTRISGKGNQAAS

O=C(CCl)N1CCN(C(=O)Nc2ccccc2)CC1
inactive: USP34 -0.102 | USP36 -0.282 | USP38 0.184 | USP39 -0.0496 | USP4 0.0949
